Measured values reported in PubChem BioAssay AID1159580 (chemical genetic matrix, 2015).
Screen size: about 5,500 compounds; about 2,000 (36%) were called active. About 18% were inconclusive and are not listed. Some of the results follow. A number with no mark means an inactive call. Cut-off read from the data, not from the text of the source: active = normalized growth mostly below about 0.91 (no sharp cut-off); inconclusive = no clear call, values can overlap the other calls; inactive = mostly above about 0.92.

Assay: chemical genetic growth profiling, strain panel (AID 1159580);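 note: tested at 20 µM; growth read once vehicle control cultures reached saturation at 30 °C; 1 = growth at the plate median or of vehicle wells; lower values mean less growth of the strain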
Conditions: S. cerevisiae deletion strains, growth OD

`O=C(Nc1cccc(Cl)c1)O/N=C1\CCCc2occc21` gave a normalized growth (locus YAR019C, strain CDC15, active compounds read low) of 0.937, a normalized growth (locus YBL105C, strain PKC1, active compounds read low) of 0.952 and a normalized growth (locus YBR135W, strain CKS1, active compounds read low) of 0.936. For the same compound, the normalized growth (locus YBR136W, strain MEC1, active compounds read low) was 0.939, the normalized growth (locus YBR160W, strain CDC28, active compounds read low) was 0.943 and the normalized growth (locus YDL017W, strain CDC7, active compounds read low) was 0.949. The normalized growth (locus YDL028C, strain MPS1, active compounds read low) was 0.933, the normalized growth (locus YDL101C, strain DUN1, active compounds read low) was 0.965 and the normalized growth (locus YDL108W, strain KIN28, active compounds read low) was 0.929. For the same compound, the normalized growth (locus YDL132W, strain cdc53, active compounds read low) was 0.917, the normalized growth (locus YDL214C, strain PRR2, active compounds read low) was 0.809 and the normalized growth (locus YDR052C, strain DBF4, active compounds read low) was 0.964. It also gave a normalized growth (locus YDR054C, strain cdc34, active compounds read low) of 0.927, a normalized growth (locus YDR226W, strain ADK1, active compounds read low) of 0.945 and a normalized growth (locus YDR477W, strain SNF1, active compounds read low) of 0.798. For the same compound, the normalized growth (locus YER123W, strain YCK3, active compounds read low) was 0.759, the normalized growth (locus YER133W, strain GLC7, active compounds read low) was 0.789 and the normalized growth (locus YFL009W, strain cdc4, active compounds read low) was 0.925. It also gave a normalized growth (locus YFL029C, strain CAK1, active compounds read low) of 0.941, a normalized growth (locus YFR003C, strain YPI1, active compounds read low) of 0.937 and a normalized growth (locus YFR019W, strain FAB1, active compounds read low) of 0.944. For the same compound, the normalized growth (locus YFR028C, strain CDC14, active compounds read low) was 0.935, the normalized growth (locus YGR040W, strain KSS1, active compounds read low) was 0.83 and the normalized growth (locus YGR052W, strain FMP48, active compounds read low) was 0.8. The normalized growth (locus YGR092W, strain DBF2, active compounds read low) was 0.69, the normalized growth (locus YHR030C, strain SLT2, active compounds read low) was 0.649 (active) and the normalized growth (locus YHR079C, strain IRE1, active compounds read low) was 0.667. For the same compound, the normalized growth (locus YHR082C, strain KSP1, active compounds read low) was 0.752, the normalized growth (locus YHR205W, strain SCH9, active compounds read low) was 0.659 and the normalized growth (locus YIL147C, strain SLN1, active compounds read low) was 0.943. The normalized growth (locus YJL095W, strain BCK1, active compounds read low) was 0.671, the normalized growth (locus YJL128C, strain PBS2, active compounds read low) was 0.954 and the normalized growth (locus YJL157C, strain FAR1, active compounds read low) was 0.842. The normalized growth (locus YJR016C, strain ILV3, active compounds read low) was 0.931, the normalized growth (locus YJR066W, strain TOR1 (second series), active compounds read low) was 0.86 and the normalized growth (locus YJR066W, strain TOR1, active compounds read low) was 0.742. The normalized growth (locus YKL048C, strain ELM1, active compounds read low) was 0.899, the normalized growth (locus YKL067W, strain YNK1, active compounds read low) was 0.817 and the normalized growth (locus YKL101W, strain HSL1, active compounds read low) was 0.829. For the same compound, the normalized growth (locus YKL193C, strain SDS22, active compounds read low) was 0.926, the normalized growth (locus YKL203C, strain TOR2, active compounds read low) was 0.792 and the normalized growth (locus YLR113W, strain HOG1, active compounds read low) was 0.613 (active). The normalized growth (locus YLR133W, strain CKI1, active compounds read low) was 0.843, the normalized growth (locus YLR403W, strain SFP1, active compounds read low) was 0.748 and the normalized growth (locus YML070W, strain DAK1, active compounds read low) was 0.788. For the same compound, the normalized growth (locus YMR001C, strain CDC5, active compounds read low) was 0.935, the normalized growth (locus YMR205C, strain PFK2 (second series), active compounds read low) was 0.831 and the normalized growth (locus YMR277W, strain FCP1, active compounds read low) was 0.932. The normalized growth (locus YNL006W, strain LST8, active compounds read low) was 0.939, the normalized growth (locus YNL020C, strain ARK1, active compounds read low) was 0.828 and the normalized growth (locus YNL161W, strain CBK1, active compounds read low) was 0.945. It also gave a normalized growth (locus YNL183C, strain NPR1, active compounds read low) of 0.652, a normalized growth (locus YNL207W, strain RIO2, active compounds read low) of 0.936 and a normalized growth (locus YNL222W, strain SSU72, active compounds read low) of 0.929. For the same compound, the normalized growth (locus YNL307C, strain MCK1 (second series), active compounds read low) was 0.83, the normalized growth (locus YOL078W, strain AVO1, active compounds read low) was 0.923 and the normalized growth (locus YOL136C, strain PFK27, active compounds read low) was 0.798. For the same compound, the normalized growth (locus YOR061W, strain CKA2, active compounds read low) was 0.85, the normalized growth (locus YOR119C, strain RIO1, active compounds read low) was 0.847 and the normalized growth (locus YOR231W, strain MKK1, active compounds read low) was 0.672. For the same compound, the normalized growth (locus YOR329C, strain SCD5, active compounds read low) was 0.959, the normalized growth (locus YPL031C, strain PHO85, active compounds read low) was 0.741 and the normalized growth (locus YPL153C, strain RAD53, active compounds read low) was 0.772. For the same compound, the normalized growth (locus YPL204W, strain HRR25, active compounds read low) was 0.773, the normalized growth (locus YPL209C, strain IPL1, active compounds read low) was 0.947 and the normalized growth (locus YPL256C, strain CLN2, active compounds read low) was 0.631 (active). It also gave a normalized growth (locus YPR025C, strain CCL1, active compounds read low) of 0.943, a normalized growth (locus YPR106W, strain ISR1, active compounds read low) of 0.944 and a normalized growth (locus YPR111W, strain DBF20, active compounds read low) of 0.918. The normalized growth (strain NNK1, active compounds read low) was 0.927 and the normalized growth (strain TSCII, active compounds read low) was 0.927.
